# Compounds with a hit are over-represented: about 7.7% of the library has one in this group of screens.
# NOMO-1 viab: STK33 inhibitor candidate reducing NOMO-1 cell viability; NOMO-1 AML viability, CellTiter-Glo luminescence, 72 h; 7.5% of 37,000 active; inhibition, % (no concentration beside the values); AID 2330; in the data active = inhibition above about 80%; inconclusive = no clear call, values can overlap the other calls
# Hedgehog inh: Sonic Hedgehog pathway inhibition. inhibition, % (concentration not given with the values). 2.1% of 22,000 active. Shh-LIGHT2 Gli-luciferase reporter, 30 h;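 active = mean inhibition across valid replicates above about 65%, limit read from the data; inconclusive = mean under the limit, yet half or more replicates past it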;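 note: pathway switched on by Shh-conditioned medium diluted 1 in 25 in low serum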
# PD-1 reverse act: activators reversing PD-1 mediated T-cell inhibition; primary human CD4 T cells, PD-L1 beads, CellTiter-Glo 96 h; activation, % (concentration not given with the values); 29,000 tested, under 10 active; call rule not given here;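 note: 0% = median vehicle wells and 100% = positive control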
# The depositor's hits bear a star; ? = inconclusive; / = no result given.
SMILES,NOMO-1 viab,Hedgehog inh,PD-1 reverse act
O=C(CSc1nnc(-c2ccccc2O)n1-c1ccccc1)NC1CCCCC1,24.6,/,1.1
C[C@H]1CN([C@@H](C)CO)C(=O)c2cccc(NC(=O)Nc3ccc(C(F)(F)F)cc3)c2O[C@@H]1CN(C)Cc1ccc(Cl)c(Cl)c1,106.9*,-14.0,-4.6
CNC1CCc2cc(OC)c(OC)c(OC)c2-c2ccc(OC)c(=O)cc21 (configuration not stated),97.4*,91.5*,-21.4
COc1ccc(NC(=O)Nc2cccc3c2O[C@@H](CN(C)Cc2ccc(Oc4ccccc4)cc2)[C@H](C)CN([C@@H](C)CO)C3=O)cc1,91.1*,-0.2,-0.5
O=C(COc1ccc(Cl)cc1Cl)Nc1c[nH]c(=O)[nH]c1=O,-16.8,/,0.3
COc1ccc(CN(C)C[C@H]2Oc3ccc(NC(=O)Nc4cccc5ccccc45)cc3C(=O)N([C@H](C)CO)C[C@H]2C)cc1,-4.5,5.5,/
Cc1c(C(=O)OC(C)C)sc2ncn(CC(=O)Nc3ccccc3C(F)(F)F)c(=O)c12,20.7,/,/
C[C@H](CO)N1C[C@H](C)[C@@H](CN(C)S(=O)(=O)c2ccc(F)cc2)Oc2c(NC(=O)NC3CCCCC3)cccc2C1=O,9.3,-145.0,-2.8
COc1cc(O[C@@H]2O[C@H](CO[C@H]3OC[C@](O)(CO)[C@H]3O)[C@@H](O)[C@H](O)[C@H]2O)cc(OC)c1OC,64.5,0.9,2.0
Cc1ccc(NS(=O)(=O)c2cc(C(=O)O)ccc2Br)cc1,20.7,-30.0,1.0
CCc1ccc(C(Nc2ccccn2)c2cc(Cl)c3cccnc3c2O)cc1 (configuration not stated),123.3*,/,-13.4
Cc1cc(Cl)ccc1OCC(=O)Nc1ccccc1-c1nc2ccccc2s1,22.1,/,/
O=C(c1ccc(O)cc1)N1Cc2ccccc2NC1=S,-0.5,-72.8,2.1
C[C@H](CO)N1C[C@H](C)[C@@H](CN(C)Cc2ccc(C(=O)Nc3ccccc3N)cc2)Oc2c(NC(=O)Nc3ccccc3)cccc2C1=O,127.4*,/,-2.2
CN(Cc1nc(-c2cccc([N+](=O)[O-])c2)no1)S(=O)(=O)c1ccccc1,-8.8,/,/
C[C@H]1CN([C@@H](C)CO)C(=O)Cc2cc(NC(=O)CCCCCC(=O)Nc3ccccc3N)ccc2O[C@@H]1CN(C)Cc1ccc2c(c1)OCO2,34.4,/,-1.8
C[C@@H]1CN([C@H](C)CO)C(=O)c2cc(NC(=O)Nc3cccc4ccccc34)ccc2O[C@@H]1CN(C)Cc1ccc(Oc2ccccc2)cc1,89.1*,17.5,/
COc1cc(/C=C/C(=O)OC2CC3CCC2(C)C3(C)C)ccc1O (configuration not stated),103.9*,1.5,-1.6
Cc1ccc(-c2nc3ccccc3s2)cc1NC(=O)COc1ccccc1C,30.1,/,0.0
CCOc1ccc(C(Nc2cccnc2)c2cc(Cl)c3cccnc3c2O)cc1 (configuration not stated),115.0*,/,/
CC(C)(C)C1CCc2c(sc(NC(=O)CSc3n[nH]c(-c4ccco4)n3)c2C#N)C1 (configuration not stated),15.5,/,/
Cc1cccc(NC(=O)c2ccccc2NC(=O)COc2ccccc2)c1C,35.3,/,-0.3
CCOC(=O)c1nnn2c1nc(Sc1nnc(-c3ccncc3)n1C)c1ccccc12,116.7*,-12.9,-4.9
C[C@H]1CN([C@@H](C)CO)C(=O)c2cc(NS(=O)(=O)c3ccc(Cl)cc3)ccc2O[C@H]1CN(C)Cc1ccc(C(=O)Nc2ccccc2N)cc1,110.9*,/,-0.7
CCCn1c(=N)n(CC(O)c2ccccc2)c2ccccc21 (configuration not stated),-13.7,7.5,-0.3
SMILES,NOMO-1 viab,Hedgehog inh,PD-1 reverse act
C=C(C)Cc1c(C)nc(-c2ccc(Cl)cc2)nc1OC(=S)N(CC)CC,59.5,/,-0.7
COc1ccc(C(=O)NC(c2ccccc2)c2ccccc2)cc1,32.0,23.3,-0.6
COc1ccccc1NC(=O)Cn1cc(C(=O)c2ccccc2F)c2ccccc21,29.1,/,1.3
C[C@H](CO)N1C[C@H](C)[C@H](CN(C)C(=O)Nc2cccc3ccccc23)Oc2ccc(NC(=O)Nc3ccc(C(F)(F)F)cc3)cc2C1=O,114.2*,21.0,-2.7
CC(=O)Nc1ccc(NC(=O)CN(c2cccc(Br)c2)S(C)(=O)=O)cc1,42.7,/,3.1
COc1ccc(-c2csc(NC(=O)c3cc(-c4ccc(C)o4)nc4ccccc34)c2C#N)cc1OC,21.0,/,/
C[C@H]1CN([C@@H](C)CO)C(=O)c2cccc(NC(=O)Nc3ccc(C(F)(F)F)cc3)c2O[C@@H]1CN(C)C(=O)Nc1cccc2ccccc12,101.9*,-27.7,/
Cc1ccc(NC(=O)COc2ccc(C(=O)Nc3ccc(Cl)cc3)cc2)cc1,2.7,/,/
CCCn1cc(NC(=O)C2CC(c3ccccc3O)=NO2)cn1 (configuration not stated),57.1,/,/
C[C@@H]1CN([C@@H](C)CO)C(=O)Cc2cc(NS(=O)(=O)c3cccs3)ccc2O[C@@H]1CN(C)Cc1ccc(C(=O)O)cc1,-10.5,-23.0,2.6
CC(C)(C)NC(=O)c1ccc2c3c(onc13)-c1ccccc1C2=O,113.9*,27.9,-5.9
CC(=O)[C@@]1(O)CCC2C3CCC4=CC(=O)CC[C@]4(C)C3CC[C@@]21C (some centres not stated),34.1,31.9,/
Cc1ccccc1-c1nc2cc(NC(=O)COc3ccc(Cl)cc3)ccc2o1,18.6,/,/
C=C(C)[C@@H]1Cc2c(ccc3c2O[C@H]2COc4cc(OC)c(OC)cc4[C@@]2(O)C3=O)O1,116.8*,44.6,-2.6
Cn1c(SCC(N)=O)nnc1-c1ccc(C(C)(C)C)cc1,6.6,/,-1.7
O=C(CSc1nc2ccccc2o1)Nc1ccc(Br)cc1Cl,-5.8,/,2.2
COc1ccc(-c2nnc3c4ccccc4c(C)nn23)cc1S(=O)(=O)NC(C)c1ccccc1 (configuration not stated),6.7,/,1.9
Cc1noc(C)c1S(=O)(=O)Nc1ccc2c(c1)CC(=O)N([C@H](C)CO)C[C@@H](C)[C@H](CN(C)Cc1ccc(C(=O)Nc3ccccc3N)cc1)O2,30.5,/,0.0
COc1ccc(NC(=O)C(C)N(c2ccc(Cl)cc2)S(C)(=O)=O)cc1OC (configuration not stated),13.2,/,1.0
Cc1ccc(OC(=O)c2ccccc2)c(-n2nc3ccccc3n2)c1,-1.4,/,0.0
O=C(Nc1ccccc1)c1cc([N+](=O)[O-])ccc1Cl,117.8*,21.9,-20.3
Cc1cccc(NC(=O)C2Sc3nnc(-c4ccccc4)n3NC2c2ccccc2)c1 (configuration not stated),48.3,18.9,0.1
